The results in this text go back to PubChem BioAssay (NCI).

Compounds without any hit were thinned out: in the full panel of roughly 83,000, 20% have a hit.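 The test compound was applied at a single concentration to cells in 96-well plates for 48 hours, and percent growth was recorded.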 A number with no mark means an inactive call. Calls of active or inactive are those of the source. How the source made its calls: active means growth percent below 10; inactive means the rest.

The experiment deals with SNB-19 CNS. In words: NCI-60 one-dose screen, 48 h (100 = growth as untreated, 0 = no growth, -100 = all killed). Conditions: 10 µM unless noted.
On to `CCN(CC)CC#CCOC(=O)[C@]1(C)CCC[C@]2(C)[C@H]3C[C@H]4C(C(C)C)=C[C@]3(CC[C@H]21)[C@@H]1C(=O)CCC(=O)[C@@H]14`, for which the growth was 70.4%. `CN1CCN(CC#CCOC(=O)CNC(=O)[C@]23CCC(C)(C)C[C@H]2C2=CC[C@@H]4[C@@]5(C)CC[C@H](O)C(C)(C)[C@@H]5CC[C@@]4(C)[C@]2(C)CC3)CC1`: the growth was 87.1%. To `Nc1cc(N)c(S(=O)(=O)O)cc1N=Nc1cc([N+](=O)[O-])ccc1O` belongs 98.8%; to `COc1ccc2c(c1)Oc1nc(N)c(C#N)c(N)c1C2Sc1ccc(SC)cc1` (stereo not drawn), 58.2%; to `CO[C@@]12C=C[C@@]34CCC(=O)N3c3ccccc3[C@@H](O1)C4C2`, 99.1%.

Regarding `COc1cc(NC(=O)Nc2cnc(Nc3ccc(N4CCOCC4)cc3)nc2Oc2ccc(F)cc2)cc(OC)c1`, the growth is 96%.

For the molecule `C/C(=N/Nc1nc2ccccc2n1C)c1ccccn1`, the growth is 15.2%. To `Cc1cccc(C)c1NC(=O)CN(CC(C)C)CC(O)COc1ccccc1` (stereo not drawn) belongs 108%.

For the molecule `COC(=O)c1ccc2c(c1)NC(=O)[C@@H]1CCCN21`, the growth was 94.2%. Then `O=C1c2ccccc2C(=O)c2c1oc1c2c(=O)[nH]c2ccc(Cl)cc21`, with 7.11% (active); and `COc1cc(NC(=O)Nc2cnc(Nc3ccc(N4CCOCC4)cc3)nc2Oc2ccc(C(F)(F)F)cc2)cc(OC)c1`, with 99.5%. To `COc1ccc(C(=O)c2cc(F)c(F)c(OC)c2F)cc1OC(=O)CCl` belongs 39.1%; to `Nc1c(C(=O)Nc2cccc3ccccc23)sc2nc3c(cc12)CCCCC3`, 27.2%.

Take `O=c1[nH]c2ccccc2cc1-c1nc2ccncc2[nH]1`: the growth was 82.5%. Then `C=C1C(=O)O[C@H]2[C@H]1CC/C(COC(=O)NCc1nc3ccccc3[nH]1)=C\CC[C@@]1(C)O[C@@H]21`, with 98.6%. Regarding `Cc1cccc(C)c1NCc1nnc(-c2ccco2)o1`, the growth is 101%. Then `Nc1c(C(=O)Nc2ccccn2)sc2nc3c(cc12)CCCC3`, with 45.7%. To `Cc1c(Cl)cccc1NC(=O)c1sc2nc3c(cc2c1N)CCCCC3` belongs 34.2%; to `CCSc1nc(Cl)c(C#N)c(-c2ccc(F)cc2)n1`, 92.7%. To `CCc1n(Cc2ccc3ccccc3c2)c2ccccc2[n+]1Cc1ccc2ccccc2c1` belongs 45.3%; to `NC(=O)CN1C(=O)c2ccccc2C1=O`, 98.4%; to `O=C1C(=O)c2c(nc3ccc(C(F)(F)F)cn23)-c2ccccc21`, -84.4% (active). Regarding `COc1cccc(NC(=O)Nc2ccc(Nc3ncnc4[nH]c(C)c(C)c34)cc2)c1`, the growth was 98.5%.

With `NC(=O)c1ccc2nc3c(n2c1)C(=O)C(=O)c1ccccc1-3`, the growth is -97.5% (active). To `O=C(O)c1cc(N=Nc2ccc(-c3ccc(N=Nc4c(S(=O)(=O)O)cc5ccc(Nc6ccccc6)cc5c4O)cc3)cc2)ccc1O` belongs 102%; to `C=C1C(=O)O[C@H]2[C@H]1CCC(/C=N/c1ncc(Br)cc1N)=C\CC[C@@]1(C)O[C@@H]21`, 44.2%.

Turning to `Cc1nc2sc(C(=O)Nc3ccccc3Cl)c(N)c2cc1C(C)O` (stereo not drawn), the growth was 83.2%. To `COc1ccc(/C=C/C(=O)c2ccc(NC(=O)CSc3nnc(-c4ccc(OC)c(OC)c4)n3-c3ccccc3)cc2)cc1` belongs 60.5%; to `O=c1c2ccccc2n(CC(O)CN2CCCC2)c2c(Br)cccc12` (stereo not drawn), 84.7%. Then `O=C(CCCCCCCCC(=O)Nc1cccc(C2=NCCN2)c1)Nc1cccc(C2=NCCN2)c1`, with 102%. As to `Cc1ccc(C(=O)/C(=C/c2ccc([N+](=O)[O-])cc2)S(=O)Cc2ccccc2)cc1` (stereo not drawn), the growth is 34.8%.

In the case of `COc1ccc(-c2nc(C#N)c(NCC(c3ccc(Cl)cc3)N3CCCCC3)o2)cc1` (stereo not drawn), the growth is 113%.

In the case of `O=C1CC(c2ccc(O)c(O)c2)Oc2cc(O)c([C@@H]3O[C@H](CO)[C@@H](O)[C@H](O)[C@H]3O)c(O)c21` (stereo partly drawn), the growth is 102%. Then `CCCn1c2cc(OCc3cn(-c4ccc(Cl)cc4)nn3)ccc2c2ccnc(C)c21`, with 80.6%; and `COc1ccccc1C(=O)/C=C/c1cc2cccc(OC)c2[nH]c1=O`, with -4.63% (active). Then `O=[N+]([O-])c1ccc(N=Nc2c(O)c(N=Nc3cc([N+](=O)[O-])cc([N+](=O)[O-])c3O)cc(N=Nc3cc(S(=O)(=O)O)cc4cc(S(=O)(=O)O)cc(O)c34)c2O)cc1`, with 105%; and `COc1cc(N=Nc2cc(S(=O)(=O)O)cc3cc(S(=O)(=O)O)cc(O)c23)c(C)cc1N=Nc1c(S(=O)(=O)O)cc2cc(Nc3ccccc3)ccc2c1O`, with 104%; and `C=C1C(=O)O[C@H]2[C@H]1CC/C(COC(=O)/C=C/c1cccnc1)=C\CC[C@@]1(C)O[C@@H]21`, with 75.2%.
